A selection: hits, their analogues and other compounds. The true share with any hit is near 8%.
HT1080 IDH1KD tx = kills HT-1080 cells with IDH1 knockdown | HT-1080 IDH1 knockdown viability, ATP luminescence, 48 h | Potency, µM (titrated, usually from 46.1 µM), for inactives: at the top dose activity, negative = toxicity, most hits filed as cytotoxic | actives 2% (n = 360,000);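 note: 0% = DMSO wells and -100% = cell-free medium wells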
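CellTiter-Glo luminescence after 48 h compound exposure at 37 degrees C of IDH1-knockdown HT-1080 cells in 5% FBS RPMI. %Activity scaled between DMSO wells and cell-free media wells, with curves fitted and assigned curve classes.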
KB-3-1 tox = KB-3-1 parental cell cytotoxicity; KB-3-1 viability, CellTiter-Glo ATP luminescence, 72 h; actives 1.4% (n = 400,000); Potency, µM (series often up to 46.1 µM), most hits filed as cytotoxic; note: % is set by controls: 0 for no effect and ±100 for the full control effect; nearly all actives have a fitted effect of over 60% in size
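Screening of KB-3-1 cells (DMEM, 10% FBS, phenol-red free) ran from lowest to highest compound concentration; after 72 h at 37 °C viability was read luminescently and curves fitted.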
MCF10A rerep = inducers of DNA re-replication in MCF 10A breast cells; MCF 10A DNA re-replication, Hoechst nuclear intensity, 48 h; Potency, µM (titrated, usually from 46.1 µM), for inactives: at the top dose activity, positive = re-replication, hits mostly activators; actives 2.9% (n = 350,000); AID 624296; note: % of control where 0% means no effect; nearly all actives have a fitted effect of over 50% in size
HT1080-NT tox = kills 2HG-producing HT-1080-NT fibrosarcoma cells; HT-1080-NT fibrosarcoma viability, CellTiter-Glo ATP luminescence, 48 h; Potency, µM (titrated, usually from 46.1 µM), for the others: at the top dose activity, negative = less viability, hits mostly cytotoxic; actives 1.6% (n = 360,000); AID 686970;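 note: NT is the 2HG producing partner of a matched IDH1 knockdown line; 0% = DMSO-treated cells and -100% = media-only wells without cells; nearly all actives have a fitted effect of over 55% in size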
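A 48-hour cytotoxicity screen used HT-1080-NT cells plated 2 hours before compound delivery. ATP-based CellTiter-Glo luminescence measured viability, normalized to DMSO and no-cell controls.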
KB-V1 MDR tox = kills drug-selected multidrug resistant KB-V1 cells | Potency, µM (highest dose often 46.1 µM), actives largely listed as cytotoxic | actives 3.4% (n = 400,000) | KB-V1 MDR cells viability, CellTiter-Glo, 72 h | AID 1347076; note: % is set by controls: 0 for no effect and ±100 for the full control effect; nearly all actives have a fitted effect of over 60% in size
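In this primary screen, KB-V1 cells overexpressing P-gp are incubated with library compounds (lowest to highest concentration) for 72 h at 37 degrees C before a luminescent ATP viability read.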
SW480 rerep = inducers of DNA re-replication in SW480 colon cancer cells | SW480 DNA re-replication, Hoechst DNA content imaging, 48 h | actives 1.8% (n = 340,000) | AID 624297 | Potency, µM (doses to about 46.1 µM), inactives show at the top dose re-replication activation, usual class: activators; note: % of control where 0% means no effect; nearly all actives have a fitted effect of over 55% in size
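Image-based DNA-content assay: after two days of treatment, nuclei were labelled with the DNA dye Hoechst and imaged, and hits were compounds raising the count of nuclei showing high fluorescence intensity.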
* marks the source's active call; other numbers are inactive results; i = inactive; ? = inconclusive; · = no result shown; [ ] = dose if it differs, or a comment. Calls come from the whole dose curve; as a rule, active = well fitted curve in the direction sought with a large enough effect; inconclusive = small, poorly fitted or top-dose-only effect, or another doubt; inactive = no such curve, though single readings can be large; an effect the other way counts as inactive or inconclusive. Potency is the fitted concentration of half-maximal effect.

SMILES | HT1080 IDH1KD tx | KB-3-1 tox | MCF10A rerep | HT1080-NT tox | KB-V1 MDR tox | SW480 rerep
COc1cc2[nH]c(=O)n(CCCC(=O)NCc3ccccc3Cl)c(=O)c2cc1OC | · | i | · | · | ? | ·
COc1cc(S(=O)(=O)N2CCN(c3ccccn3)CC2)ccc1Br | -21% | i | ? | -9% | ? | 1%
Cc1cc(=O)[nH]c(N/N=C/c2ccccn2)n1 | ? | ? | ? | ? | ? | 4.1µM*
NS(=O)(=O)c1ccc2c(c1)C(=NO)c1cc(S(N)(=O)=O)ccc1-2 | -4% | i | 1% | -1% | ? | -2%
COc1ccc(S(=O)(=O)Nc2cccc3ccc(O)cc23)cc1 | 5.2µM* | 15µM* | 21µM* | 3.3µM* | ? | ?
CC(=O)c1ccc(NC(=O)CCCN2C(=O)/C(=C/C(C)=C/c3ccccc3)SC2=S)cc1 | 0% | ? | -3% | 6% | 18µM* | 3%
CC1CCc2c(sc(NC(=O)Cn3nc(C(=O)O)c4ccccc4c3=O)c2C#N)C1 (stereo not drawn) | 8% | i | ? | 8% | i | -5%
OC(CNC1Cc2ccccc2C1)COc1ccc(F)cc1 (stereo not drawn) | -3% | i | 0% | -1% | i | 4%
CN(C(=O)CSc1nnnn1-c1ccc(Cl)cc1)C1CCS(=O)(=O)C1 (stereo not drawn) | 0% | i | 8% | 6% | i | -1%
Fc1ccc(N/N=C/c2cccnc2)c(F)c1 | 15µM* | i | -11% | ? | i | -9%
O=S1(=O)N[C@@H](Cc2ccccc2)COc2ccc(Cl)cc21 | 9% | i | · | 8% | i | ·
COc1ccc(NC(=O)CC2C(=O)N(c3cccc(OC)c3)C(=O)N2C2CCCCC2)cc1 (stereo not drawn) | 5% | i | 3% | 8% | 16µM* | -3%
CCc1cccc2c(C(=S)N3CCOCC3)c[nH]c12 | 23% | i | 2% | 11% | i | 7%
O=S(=O)(Nc1ccccc1N1CCCCC1)c1ccc(Cl)s1 | -1% | 13µM* | 3% | -11% | i | -1%
COc1ccc(NC(=O)c2cccc(S(=O)(=O)N3CCc4ccccc43)c2)cn1 | -15% | i | 14% | -14% | 13µM* | -2%
Cn1c(SCc2cccc([N+](=O)[O-])c2)nc2ccccc2c1=O | ? | ? | ? | ? | 2.6µM* | 11%
Cn1cc(C(=O)N/N=C/C(Br)=C/c2ccccc2)ccc1=O | ? | ? | 26µM* | 21µM* | i | ?
CCOC(=O)c1cc2sccc2n1CCCN1C(=O)c2ccccc2C1=O | -6% | i | 21µM* | -2% | ? | 10%
O=C(c1ccco1)N1CCN(c2nnc(-c3ccccc3)c3ccccc23)CC1 | -7% | i | -4% | -1% | 16µM* | -2%
O=C(NNC(=S)Nc1ccc(Cl)cc1)c1ccccc1OC(F)F | ? | 18µM* | 17% | ? | 3.3µM* | ?
O=S(=O)(Nc1ccccc1N1CCCC1)c1ccccc1C(F)(F)F | -4% | i | · | 1% | i | ·
CC1=CC(C)(C)N2C(=O)C3(NCCc4c3[nH]c3ccccc43)c3cc(C)cc1c32 (stereo not drawn) | 15µM* | ? | 9% | ? | ? | ?
COc1ccc(CN2CCN(CC3CC3)CC2CCO)c(C)c1C (stereo not drawn) | -9% | i | 26µM* | -11% | i | -42%
c1coc(-c2nnc(SCc3nc4ccccc4[nH]3)o2)c1 | -19% | ? | 5% | -6% | 15µM* | -1%

Bioassay records from PubChem BioAssay.
